The inhibition is the relative decrease from the control value, in per cent.

SMILES strings stand for the structures.

One experiment concerns the target PEG-3 (UniProt Q6IN02). The experiment can be described thus: Peg3 promoter luciferase inhibitors, potency, dose response, cell-based, HeLa, CREF/GAPDH counter-screen panel (AID 624167). The following applies: CREF/GAPDH counter-screens; HeLa PEG-Prom luciferase reporter, overnight, run 1, dose range 1, at 100 µM (top of the series) unless noted.
Regarding `CCCCCCSc1cc(-c2nc3ccc(C)cn3c2NCCCC)ccc1OC`, the inhibition came to 98.7%.

In the case of `CCc1nc(Sc2nnnn2-c2ccccc2)c2c3c(sc2n1)CCCC3`, the inhibition came to 68.7%.

With `CCCCCCCCCC[N+](C)(C)CC/C=C1/c2ccccc2Sc2ccc(Cl)cc21`, the inhibition came out at 99.8%.

For the compound `c1cncc(-c2nc(NCC3COc4ccccc4O3)c3ccccc3n2)c1` (stereo not given), the inhibition was 101%.

As to `COc1cc(C(=O)/C=C/c2cccnc2)c([N+](=O)[O-])cc1OC`, the inhibition stood at 102%.

For the compound `C/C(=N\N=C(N)N)c1ccc(Cl)cc1Cl`, the inhibition came out at 99.4%.

Turning to `O=C(CCN1C(=O)/C(=C/c2ccc(F)cc2)SC1=S)N[C@@H](CO)Cc1ccccc1`, the inhibition is 36.9%.

On to `CCCN1C/C(=C/c2cccc([N+](=O)[O-])c2)C(=O)/C(=C/c2cccc([N+](=O)[O-])c2)C1`, for which the inhibition is 26.2%.

For `CCn1cc(C(=O)NCCC(C)C)c(=O)c2cc(F)c(N3CCN(C(=O)c4ccco4)CC3)cc21`, the inhibition was 32.2%.

Consider `Cc1c(C(=O)Nc2ccc(S(=O)(=O)N(C)C3CCN(C)CC3)cc2)oc2c(Cl)cccc12`, for which the inhibition is 102%.

With `c1ccc(CN=C(NCc2ccccc2)NCc2ccccc2)cc1`, the inhibition amounted to 99.7%.

Take `Cc1ccc(C2=NC(=O)/C(=C/c3cc(O)c(O)c(Br)c3)S2)cc1`: the inhibition was 88.6%.

Consider `Cc1c(C(=O)N2CCN(c3ccc(F)cc3)CC2)sc2ncnc(N3CCN(c4ccccn4)CC3)c12`, for which the inhibition was determined as 67.2%.

`CCN(CC)CCNC(=O)c1ccc(NC(=O)c2cccc(S(=O)(=O)N(C)C3CCCCC3)c2)cc1`: the inhibition worked out at 100%.

As to `COc1ccccc1NC(=O)Nc1nc(C(N)CCc2ccccc2)cs1` (stereo not given), the inhibition came to 95.9%.

As to `Cc1cc(C)c2ccc(N)nc2c1O`, the inhibition is 70.1% [run 1, dose range 1, at 50 µM].

On to `O=C(Cn1ncc(Cl)c(Cl)c1=O)N1CCN(Cc2ccccc2)CC1`, for which the inhibition came to 95.2%.

Consider `NCCCNc1nc(N)c([N+](=O)[O-])c(NC2CCCCC2)n1`, for which the inhibition was found to be 96%.

For `COc1ccc(CC(=O)N(Cc2ccccc2)c2ccccc2)cc1S(=O)(=O)N1CCOCC1`, the inhibition is 82.4%.

Turning to `CCN(Cc1ccccc1)S(=O)(=O)c1ccc(C(=O)N(CCCN(C)C)c2nc3cc4c(cc3s2)OCCO4)cc1`, the inhibition stood at 99.4%.

`Cc1ccc2[nH]c3c(c2c1)CCCC3NC(=O)CCl` (stereo not given): the inhibition was 97%.

As to `CCCc1nc2oc3c(NCCCN(C)C)ncnc3c2c2c1CCCC2`, the inhibition is 102%.

For the compound `COc1ccc(C(=O)Nc2cccc(C(=O)N/N=C/c3ccc(OC)cc3OC)c2)cc1`, the inhibition turned out to be 84.1%.

For `Cc1ccc(Cn2c(=N)n(CC(=O)c3ccccc3)c3ccccc32)cc1`, the inhibition worked out at 101%.

As to `CCOc1cccc2sc(N(CCCN(C)C)C(=O)c3ccc(S(=O)(=O)N(CC)Cc4ccccc4)cc3)nc12`, the inhibition was determined as 102%.

For the compound `Cc1nc(-c2ccc(F)cc2)c(CC(=O)N(C)CC(=O)Nc2ccc(Cl)c(C(F)(F)F)c2)s1`, the inhibition was determined as 99.8%.

As for `CC1(C)CC(NC(=O)c2cccc(S(=O)(=O)N(Cc3ccccc3)c3ccccc3)c2)CC(C)(C)N1`, the inhibition turned out to be 101%.

In the case of `NC(=O)C1CCN(C2=C(Cl)C(=O)c3ccccc3C2=O)CC1`, the inhibition amounted to 100%.

Take `O=Nc1c(O)ccc2cc(S(=O)(=O)O)ccc12`: the inhibition was determined as 84.7%.

Take `O=S(=O)(N[C@H]1C[C@@H](NS(=O)(=O)OCC(Cl)(Cl)Cl)C2CCCCC21)OCC(Cl)(Cl)Cl` (stereo not given in full): the inhibition was 99.2%.

In the case of `Cc1c(CCOC(=O)C23CC4CC(CC(C)(C4)C2)C3)sc[n+]1CC(=O)c1ccccc1`, the inhibition came to 99.3%.

For the compound `CC(=O)OCCNc1cc(SCc2ccco2)c2nonc2c1[N+](=O)[O-]`, the inhibition was 100%.

For `O=C(Nc1ccccc1)c1nc[nH]c1C(=O)NCCCCNC(=O)c1[nH]cnc1C(=O)Nc1ccccc1`, the inhibition came to 22.3%.

As for `CC(C)CC(N)c1csc(Nc2ccc(C(=O)N(C)Cc3ccccc3)cn2)n1` (stereo not given), the inhibition is 96.3%.

With `COC(=O)c1cn(NC(=O)c2cc([N+](=O)[O-])ccc2F)c(=O)c2ccccc12`, the inhibition was 95.3%.

Turning to `O=C(NC1=C(NC2CCS(=O)(=O)C2)C(=O)c2ccccc2C1=O)c1ccccc1` (stereo not given), the inhibition was found to be 102%.

With `COc1ccc(CC(N)c2csc(Nc3cccc(OC)n3)n2)cc1` (stereo not given), the inhibition stood at 98.9%.

As to `CC(C)CC(N)c1csc(Nc2ccc(C(=O)c3ccccc3)cc2)n1` (stereo not given), the inhibition worked out at 102%.

Consider `CC(C)CC(N)c1csc(NC(=O)Nc2ccccc2C(C)C)n1` (stereo not given), for which the inhibition worked out at 99%.

On to `Cc1cc(C)c2nc(N(CCCN(C)C)C(=O)c3ccc(S(=O)(=O)N4CCCCCC4)cc3)sc2c1`, for which the inhibition was determined as 102%.

The target in the next experiment is PEG-3 (UniProt Q6IN02). Described as above. The conditions noted are these: CREF/GAPDH counter-screens; HeLa PEG-Prom luciferase reporter, overnight, run 2, dose range 1, at 100 µM (top of the series) unless noted. A general note: A counterscreen serves to expose hits that act by an unwanted route or on another target.
Chain of PEG-3 (Q6IN02 whole entry, looked up): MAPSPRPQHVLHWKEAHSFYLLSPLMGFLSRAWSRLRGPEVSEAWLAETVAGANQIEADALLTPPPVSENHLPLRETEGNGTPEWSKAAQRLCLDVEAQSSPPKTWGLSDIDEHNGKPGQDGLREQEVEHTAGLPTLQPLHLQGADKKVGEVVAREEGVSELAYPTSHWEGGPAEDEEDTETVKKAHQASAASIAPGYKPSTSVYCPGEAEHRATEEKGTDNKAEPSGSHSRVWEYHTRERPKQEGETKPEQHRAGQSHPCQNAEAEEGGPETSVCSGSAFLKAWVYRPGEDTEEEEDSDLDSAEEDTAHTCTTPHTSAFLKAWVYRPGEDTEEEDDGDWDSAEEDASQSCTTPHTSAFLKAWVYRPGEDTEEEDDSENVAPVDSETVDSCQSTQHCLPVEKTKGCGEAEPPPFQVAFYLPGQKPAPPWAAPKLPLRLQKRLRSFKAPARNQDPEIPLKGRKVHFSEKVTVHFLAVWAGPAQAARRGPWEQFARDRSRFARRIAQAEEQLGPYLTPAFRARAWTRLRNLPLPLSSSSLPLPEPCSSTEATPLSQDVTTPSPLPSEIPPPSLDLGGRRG
In the case of `CCCCCCSc1cc(-c2nc3ccc(C)cn3c2NCCCC)ccc1OC`, the inhibition was 101%.

Consider `CCc1nc(Sc2nnnn2-c2ccccc2)c2c3c(sc2n1)CCCC3`, for which the inhibition is 91.8%.

Take `CCCCCCCCCC[N+](C)(C)CC/C=C1/c2ccccc2Sc2ccc(Cl)cc21`: the inhibition is 101%.

For the compound `c1cncc(-c2nc(NCC3COc4ccccc4O3)c3ccccc3n2)c1` (stereo not given), the inhibition was determined as 99.8%.

On to `COc1cc(C(=O)/C=C/c2cccnc2)c([N+](=O)[O-])cc1OC`, for which the inhibition was 99.8%.

As for `C/C(=N\N=C(N)N)c1ccc(Cl)cc1Cl`, the inhibition turned out to be 101%.

`O=C(CCN1C(=O)/C(=C/c2ccc(F)cc2)SC1=S)N[C@@H](CO)Cc1ccccc1`: the inhibition was found to be 72%.

On to `CCCN1C/C(=C/c2cccc([N+](=O)[O-])c2)C(=O)/C(=C/c2cccc([N+](=O)[O-])c2)C1`, for which the inhibition was determined as 30.1%.

Regarding `CCn1cc(C(=O)NCCC(C)C)c(=O)c2cc(F)c(N3CCN(C(=O)c4ccco4)CC3)cc21`, the inhibition is 101% [run 2, dose range 1, at 50 µM].

For `Cc1c(C(=O)Nc2ccc(S(=O)(=O)N(C)C3CCN(C)CC3)cc2)oc2c(Cl)cccc12`, the inhibition came out at 99.1%.

Take `c1ccc(CN=C(NCc2ccccc2)NCc2ccccc2)cc1`: the inhibition stood at 102%.

With `Cc1ccc(C2=NC(=O)/C(=C/c3cc(O)c(O)c(Br)c3)S2)cc1`, the inhibition was 79.4%.

In the case of `Cc1c(C(=O)N2CCN(c3ccc(F)cc3)CC2)sc2ncnc(N3CCN(c4ccccn4)CC3)c12`, the inhibition turned out to be 77.6%.

Regarding `CCN(CC)CCNC(=O)c1ccc(NC(=O)c2cccc(S(=O)(=O)N(C)C3CCCCC3)c2)cc1`, the inhibition was determined as 102%.

Take `COc1ccccc1NC(=O)Nc1nc(C(N)CCc2ccccc2)cs1` (stereo not given): the inhibition amounted to 102%.

As to `Cc1cc(C)c2ccc(N)nc2c1O`, the inhibition is 67.1% [run 2, dose range 1, at 50 µM].

Consider `O=C(Cn1ncc(Cl)c(Cl)c1=O)N1CCN(Cc2ccccc2)CC1`, for which the inhibition came out at 98.8%.

Take `NCCCNc1nc(N)c([N+](=O)[O-])c(NC2CCCCC2)n1`: the inhibition is 102%.

For the compound `COc1ccc(CC(=O)N(Cc2ccccc2)c2ccccc2)cc1S(=O)(=O)N1CCOCC1`, the inhibition is 91.1%.

`CCN(Cc1ccccc1)S(=O)(=O)c1ccc(C(=O)N(CCCN(C)C)c2nc3cc4c(cc3s2)OCCO4)cc1`: the inhibition was found to be 101%.

As for `Cc1ccc2[nH]c3c(c2c1)CCCC3NC(=O)CCl` (stereo not given), the inhibition amounted to 96.5%.

With `CCCc1nc2oc3c(NCCCN(C)C)ncnc3c2c2c1CCCC2`, the inhibition stood at 101%.

As for `COc1ccc(C(=O)Nc2cccc(C(=O)N/N=C/c3ccc(OC)cc3OC)c2)cc1`, the inhibition amounted to 93.1%.

With `Cc1ccc(Cn2c(=N)n(CC(=O)c3ccccc3)c3ccccc32)cc1`, the inhibition worked out at 102%.

With `CCOc1cccc2sc(N(CCCN(C)C)C(=O)c3ccc(S(=O)(=O)N(CC)Cc4ccccc4)cc3)nc12`, the inhibition stood at 101%.

As to `Cc1nc(-c2ccc(F)cc2)c(CC(=O)N(C)CC(=O)Nc2ccc(Cl)c(C(F)(F)F)c2)s1`, the inhibition came out at 102%.

Turning to `CC1(C)CC(NC(=O)c2cccc(S(=O)(=O)N(Cc3ccccc3)c3ccccc3)c2)CC(C)(C)N1`, the inhibition amounted to 102%.

`NC(=O)C1CCN(C2=C(Cl)C(=O)c3ccccc3C2=O)CC1`: the inhibition came to 97.8%.

On to `O=Nc1c(O)ccc2cc(S(=O)(=O)O)ccc12`, for which the inhibition was found to be 89.5%.

In the case of `O=S(=O)(N[C@H]1C[C@@H](NS(=O)(=O)OCC(Cl)(Cl)Cl)C2CCCCC21)OCC(Cl)(Cl)Cl` (stereo not given in full), the inhibition amounted to 101%.

As for `Cc1c(CCOC(=O)C23CC4CC(CC(C)(C4)C2)C3)sc[n+]1CC(=O)c1ccccc1`, the inhibition was 97.8%.

Consider `CC(=O)OCCNc1cc(SCc2ccco2)c2nonc2c1[N+](=O)[O-]`, for which the inhibition was 98.1%.

On to `O=C(Nc1ccccc1)c1nc[nH]c1C(=O)NCCCCNC(=O)c1[nH]cnc1C(=O)Nc1ccccc1`, for which the inhibition amounted to 59.3%.

As to `CC(C)CC(N)c1csc(Nc2ccc(C(=O)N(C)Cc3ccccc3)cn2)n1` (stereo not given), the inhibition is 102%.

As to `COC(=O)c1cn(NC(=O)c2cc([N+](=O)[O-])ccc2F)c(=O)c2ccccc12`, the inhibition is 94%.

On to `O=C(NC1=C(NC2CCS(=O)(=O)C2)C(=O)c2ccccc2C1=O)c1ccccc1` (stereo not given), for which the inhibition was 99.7%.

`COc1ccc(CC(N)c2csc(Nc3cccc(OC)n3)n2)cc1` (stereo not given): the inhibition was 100%.

Turning to `CC(C)CC(N)c1csc(Nc2ccc(C(=O)c3ccccc3)cc2)n1` (stereo not given), the inhibition is 101%.

Regarding `CC(C)CC(N)c1csc(NC(=O)Nc2ccccc2C(C)C)n1` (stereo not given), the inhibition is 101%.

For the compound `Cc1cc(C)c2nc(N(CCCN(C)C)C(=O)c3ccc(S(=O)(=O)N4CCCCCC4)cc3)sc2c1`, the inhibition stood at 100%.

Source of the values: PubChem BioAssay.
